Measurements from PubChem BioAssay (NCATS).
Records with an inconclusive call do not appear. A number with no mark means an inactive call. Calls of active or inactive are those of the source. The call rests on the fitted dose curve; in most records, active means well fitted inhibition curve with a large enough effect; inconclusive means small, poorly fitted or top-dose-only effect; inactive means flat fitted curve, though single readings scatter.
On the % scale 0 is the no-effect control and ±100 the full control effect; potency means the concentration at half of the fitted maximal effect.

What follows are molecules tested against Calcium and integrin-binding protein 1 (Homo sapiens) (UniProt Q99828) (assay: Primary qHTS for Identification of Calcium Integrin Binding Protein 1 (CIB1) Competitor (AID 1508620; on activity change, negative = inhibition: top concentration of the series differs between compounds)). Conditions: CIB1-GST / FITC-alphaIIb peptide fluorescence polarization; series mostly up to 57.7 µM; activity change, negative = inhibition: at the top concentration.
Calcium and integrin-binding protein 1 (Homo sapiens), sequence (Q99828 whole entry, looked up): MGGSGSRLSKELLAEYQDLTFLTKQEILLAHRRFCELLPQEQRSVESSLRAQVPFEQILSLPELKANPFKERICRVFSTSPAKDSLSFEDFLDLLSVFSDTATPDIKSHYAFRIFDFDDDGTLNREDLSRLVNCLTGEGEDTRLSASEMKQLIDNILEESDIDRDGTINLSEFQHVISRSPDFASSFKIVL
In short: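 Fluorescence polarization competition: GST-tagged CIB1 (1 uM final) preincubated with compound 15 min at room temperature, then FITC-labelled alphaIIb peptide (100 nM final) added. After 15 min at room temperature, polarization read at Ex 480/Em 540.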
In the case of `CN1C(=O)c2ccccc2-n2c(nc3ccccc3c2=O)[C@@]12O[C@H]2c1ccccc1`, the “activity change, negative = inhibition” value is reported as -7.65%. `C=CC(C)(O)CC/C=C(/C)C(=O)OC1C(OC2OCC(OC3OC(CO)C(O)C(O)C3O)C(OC3OCC(O)C(OC4OC(C)C(O)C(O)C4O)C3O)C2O)COC(OC(=O)C23CCC(C)(C)CC2C2=CCC4C5(C)CCC(OC6OC(CO)C(OC7OC(CO)C(O)C(OC8OCC(O)C(O)C8O)C7O)C(O)C6O)C(C)(C)C5CCC4(C)C2(C)CC3O)C1O` (stereo unspecified) gave an activity change, negative = inhibition of -3% [at 12.4 µM]. With `OC[C@H]1O[C@@H](Oc2cc(O)cc(-c3cc4ccc(O)cc4o3)c2)[C@H](O)[C@@H](O)[C@@H]1O` the “activity change, negative = inhibition” value was -9.62%. In the case of `O=c1c2ccccc2nc2n1CCC2O` (stereo unspecified), the “activity change, negative = inhibition” value is reported as 4.63% [at 228 µM]. For `CC(=O)OC[C@@]12[C@@H](OC(C)=O)C[C@@H](C)[C@](C)([C@@H]3C[C@H]4C=CO[C@H]4O3)[C@H]1CCC[C@]21CO1`, the “activity change, negative = inhibition” value was 2.02%. `CCC(CCO[C@@H]1O[C@H](CO[C@H]2OC[C@](O)(CO)[C@H]2O)[C@@H](O)[C@H](O)[C@H]1O)C(C)(C)O` (stereo partly specified) was tested, and the “activity change, negative = inhibition” value was 5.23%. For `CC(NC(=O)CC(=O)O)c1nc2ccccc2c(=O)[nH]1` (stereo unspecified), the Potency was 28.2 µM (active). With `CC(C)C(=O)c1cn(CC(=O)COc2ccc(Oc3ccccc3)cc2)c2ccc(C(=O)O)cc12` the “activity change, negative = inhibition” value was 6.11% [at 114 µM]. `CNC(=O)c1ccc2cc([C@@]3(O)CCn4cncc43)ccc2c1` was tested, and the “activity change, negative = inhibition” value was 5.13% [at 114 µM]. `C=C1CC2[C@]3(C)C(=C(O)C(=O)[C@@]2(C)[C@]2(C(=O)OC)C(=O)C(C)OC(=O)[C@@]12C)C(C)(C)C(=O)CC3O` (stereo partly specified) was tested, and the “activity change, negative = inhibition” value was -4.56%. With `CC(CO[C@@H]1O[C@H](COC(=O)/C=C/c2ccc(O)c(O)c2)[C@@H](O)[C@H](O)[C@H]1O)C1(O)COC(=O)C1` (stereo partly specified) the “activity change, negative = inhibition” value was 1.36%. For `C=CC(C)(C)C1(CC2NC(=O)C3CCCN3C2=O)C(=O)Nc2cc3c(cc21)C=CC(C)(C)O3` (stereo unspecified), the “activity change, negative = inhibition” value was 1.05%. With `COC1CC(=O)C23C(=O)NC(CC(C)C)C2C(C)C(C)=CC3/C=C(\C)CCC1O` (stereo unspecified) the “activity change, negative = inhibition” value was 3.93%. `C=C1[C@@H]2CC[C@@]3(C)[C@H](c4ccoc4)OC(=O)C[C@]13O[C@H]1CC(=O)C(C)(C)[C@H](CC(=O)OC)[C@]12C` was tested, and the “activity change, negative = inhibition” value was 0.208%. `COc1ccccc1-n1c(SCC(=O)Nc2nc3ccc(C)cc3s2)nc2c(c1=O)SCC2` was tested, and the “activity change, negative = inhibition” value was 0.583%. In the case of `C=C1C(OC(C)=O)C(=O)C2C(C)(C)C(OC(C)=O)CCC2(C)C1CC(OC(C)=O)/C(C)=C/COC(C)=O` (stereo unspecified), the “activity change, negative = inhibition” value is reported as -2.52%. With `CCS(=O)(=O)N1CCC([C@@H](C)n2c(C)c(C(=O)NCc3c(OC)cc(C)[nH]c3=O)c3ccccc32)CC1` the “activity change, negative = inhibition” value was -6.33% [at 114 µM]. With `CC(/C=C/C1(O)C2(C)COC1(C)CC(=O)C2)O[C@@H]1O[C@H](CO)[C@@H](O)[C@H](O)[C@H]1O` (stereo partly specified) the “activity change, negative = inhibition” value was -3.35%. In the case of `CC(C)(C)c1cc(CN2CCN(CC(O)c3ccc(Cl)cc3)CC2)cc(C(C)(C)C)c1O` (stereo unspecified), the “activity change, negative = inhibition” value is reported as -4.52% [at 114 µM]. With `NCc1c[nH]c(=S)n1C1CCc2c(F)cc(F)cc2C1` (stereo unspecified) the “activity change, negative = inhibition” value was 1.33% [at 114 µM]. `OCC1=CC[C@@H]2C=CO[C@@H](O[C@@H]3O[C@H](CO)[C@@H](O)[C@H](O)[C@H]3O)[C@H]12` was tested, and the “activity change, negative = inhibition” value was -2.94%. For `OC1COC(OCC2OC(OCCc3ccccc3)C(O)C(O)C2O)C(O)C1O` (stereo unspecified), the “activity change, negative = inhibition” value was 1.11%. `CC1=CC(=O)C[C@H]2[C@@H]1CC[C@@H](C)[C@]21CO[C@H](c2ccoc2)C1=O` was tested, and the “activity change, negative = inhibition” value was -2.04%. With `CC(C)(O)c1ccc2c(c1)C(=O)CC1[C@](C)(CO)CCC[C@]21C` (stereo partly specified) the “activity change, negative = inhibition” value was -12.6%. In the case of `CC[C@H]1OC(=O)C[C@@H](O)[C@H](C)[C@@H](O[C@@H]2O[C@H](C)[C@@H](O)[C@H](N(C)C)[C@H]2O)[C@@H](CCN2C[C@H](C)C[C@H](C)C2)C[C@@H](C)C(=O)/C=C/C(C)=C/[C@@H]1CO[C@@H]1O[C@H](C)[C@@H](O)[C@@H](OC)[C@H]1OC`, the “activity change, negative = inhibition” value is reported as -5.76% [at 114 µM]. `Cc1ccc(C(=O)Nc2ccc(Oc3cc4cnn(C)c4cc3-c3cn[nH]c3)c(F)c2)c(=O)n1-c1ccc(F)cc1` was tested, and the Potency was “inactive”. In the case of `CC(C)Nc1cc(-c2c[nH]c(C(=O)N[C@H](CO)c3cccc(Cl)c3)c2)c(Cl)cn1`, the Potency is reported as “inactive”. In the case of `CC[C@H](C)/C=C(C)/C=C/C(=O)Cc1cc(O)c(C)c(O)c1C=O`, the “activity change, negative = inhibition” value is reported as -11%. In the case of `COc1cc(CCc2ccccc2)c(C(=O)O)c2c1CC(C(C)(C)O)O2` (stereo unspecified), the “activity change, negative = inhibition” value is reported as -3.57%. With `CCOc1ccc(-c2ccc(Cn3c(CC(C)(C)C(=O)O)c(SC(C)(C)C)c4cc(OCc5ccc(C)cn5)ccc43)cc2)cn1` the Potency was “inactive”. `CC1(C)CC(=O)N(CCCCN2CCN(c3ncccn3)CC2)C(=O)C1` was tested, and the “activity change, negative = inhibition” value was 2.62% [at 114 µM].
